# TSG101-PTAP inh – inhibitors of HIV-1 PTAP binding to human TSG101, validation. Q99816. Fluorescence polarization, FITC-PTAP peptide/Tsg101, 20 min. Potency, µM (doses to about 115 µM), actives largely listed as inhibitors. 44,000 tested, under 10 active. AID 1347069; further: potency means the concentration at half of the fitted maximal effect; 0% is about no effect
#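 FITC-labeled PTAP peptide (50 nM final) binding to Tsg101 binding domain (10 uM final) read by fluorescence polarization after 20 min at r.t. in HEPES pH 7.5 buffer. Actives by CRC class, <25 µM.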
# GALC G270D act – raises human GALC G270D mutant activity in cells; P54803; 145M-Twi-hGALC-G270D cells (Twitcher mouse brain line with human GALC G270D), HMU-beta-Gal fluorescence, 48 h; Potency, µM (series often up to 57.5 µM), actives largely listed as activators; 45,000 compounds, 0.1% hits; further: potency means the concentration at half of the fitted maximal effect; 0% is about no effect; nearly all actives have a fitted effect of over 65% in size
#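 Fluorogenic HMU-b-Gal hydrolysis (0.1 mM final, pH 5.2 citrate-phosphate with 1 mg/mL sodium taurocholate; carbonate stop buffer) measures mutant GALC activity after compound treatment of live 145M-Twi Twitcher brain cells stably carrying human GALC-G270D, with wild-type GALC line alongside; activation sought.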
# B2AR arrestin ag – ADRB2 beta-arrestin recruitment; P07550; HTLA Tango cells, beta-arrestin recruitment, luciferase luminescence, 18 h; Potency, µM (top dose mostly 46.1 µM), usual class: activators; 44,000 tested, under 10 active;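 further: potency means the concentration at half of the fitted maximal effect; 0% = DMSO and full agonism = EC100 isoproterenol or metaproterenol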
#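 Tango cells (recombinant beta2-AR, beta-arrestin, tTA-driven luciferase), 1500/well in DMEM 1% FBS, treated 18 h at 37 °C with compounds up to 46 µM; luciferin mix added, luminescence read after 15 min; %activity curves fitted and curve-classed.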
# GALK inhibitor – inhibits human galactokinase; recombinant GALK, Kinase-Glo ATP luminescence, 1 h; P51570; 44,000 tested, under 10 active; Potency, µM (top dose mostly 57.5 µM), inactives show at the highest dose activity, negative = inhibition, usual class: inhibitors; AID 1347072;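 further: plate controls were full GALK reaction for no effect and reaction lacking GALK for full effect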
#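 5 nM GALK; 35 uM ATP; 100 uM D-galactose; 20 mM HEPES pH 8.0, 5 mM MgCl2, 60 mM NaCl, 1 mM DTT, 0.01% BSA; 1 h RT; Kinase-Glo Plus luminescence.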
# The depositor's hits bear a star; i = inactive; . = no result given. The list is not random: actives were taken first. Their share in the collection is about 0.17%. The call rests on the fitted dose curve; in most records, active means well fitted curve in the direction sought with a large enough effect; inconclusive means small, poorly fitted or top-dose-only effect, or another doubt; inactive means no such curve, though single readings can be large; an effect the other way counts as inactive or inconclusive.
SMILES,TSG101-PTAP inh,GALC G270D act,B2AR arrestin ag,GALK inhibitor
CCOC(=O)c1ccc(NC(=O)c2sc3nc4c(cc3c2N)N2CCC4CC2)cc1,i,14.1µM*,i,-1.8%
Cc1ccc([N+](=O)[O-])[c]2c1[O][Hg]2,.,i,.,.

# High-throughput results (PubChem)
